# Screening results deposited in PubChem BioAssay by several laboratories.
# CYP2C9 inh = human CYP2C9 inhibition; P11712; CYP2C9 Supersomes, luciferin-H conversion, luminescence; inhibition, % at 5 µM; 96,000 compounds, 20% hits; AID 777;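 active = blocking of liver enzyme CYP2C9 beyond about 50% at 5 µM, limit read from the data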
# PostGolgi yeast = growth inhibition of a yeast mutant, post-Golgi transport screen; inhibition, % at 10 µM; post-Golgi transport phenotypic cell assay; AID 739; 98,000 compounds, 0.9% hits;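 note: yeast cells grown in 1536-well plates; yeast grown about 18 h at 30C before absorbance read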
# CYP2C19 inhib = human CYP2C19 inhibition. P33261. inhibition, % at 5 µM. AID 778. 96,000 compounds, 21% hits. CYP2C19 Supersomes, luciferin-H EGE luminescence, 30 min;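 active = CYP2C19 inhibition above a set limit at 5 µM in the primary screen, cut at about 50% in these data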
# Target sequence (P33261 whole entry, looked up): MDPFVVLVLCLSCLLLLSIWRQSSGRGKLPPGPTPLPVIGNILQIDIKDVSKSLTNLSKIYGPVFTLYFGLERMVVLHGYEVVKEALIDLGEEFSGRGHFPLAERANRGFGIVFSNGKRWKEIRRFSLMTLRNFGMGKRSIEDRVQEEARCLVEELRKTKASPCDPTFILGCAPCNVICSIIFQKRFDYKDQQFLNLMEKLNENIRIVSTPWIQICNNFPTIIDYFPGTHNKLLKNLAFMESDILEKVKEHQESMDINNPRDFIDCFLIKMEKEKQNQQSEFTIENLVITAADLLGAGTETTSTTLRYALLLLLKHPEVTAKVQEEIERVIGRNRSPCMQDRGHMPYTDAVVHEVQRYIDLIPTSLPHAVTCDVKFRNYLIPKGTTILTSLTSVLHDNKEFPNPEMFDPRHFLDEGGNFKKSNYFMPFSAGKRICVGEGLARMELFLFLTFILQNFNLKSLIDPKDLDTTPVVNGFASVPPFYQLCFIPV
# CYP2C9 act = increases human cytochrome P450 2C9 activity | activation factor at 5 µM | recombinant CYP2C9, luciferin-H conversion, luminescence; stronger effect = higher value; factor 1 = untreated enzyme, 0 = blocked | P11712 | 96,000 compounds, 1.4% hits;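 active = activation factor of 2 or more for CYP2C9 at a 5 µM dose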
# CYP2C19 act = cytochrome P450 2C19 (human) activation | recombinant CYP2C19, luciferin-H EGE luminescence; stronger effect = higher value; 0 = fully inhibited enzyme, 1 = untreated enzyme | activation factor at 5 µM | 96,000 tested, under 10 active | AID 1025;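 active = activation factor of at least 2 at 5 µM in the primary screen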
# PostGolgi ctrl = growth of the yeast control strain, post-Golgi counter-screen; inhibition, % at 10 µM; AID 738; 98,000 compounds, 5% hits; efflux-deficient yeast background strain, growth absorbance A615, 16 h
# A number is an active result; . = inactive; / = no result shown. Sampled rows, rich in hits. Any-hit rate of the full collection: about 32%. Cut-off read from the data, not from the text of the source, unless noted: active = inhibition above about 30%; inactive = the rest.
SMILES,CYP2C9 inh,PostGolgi yeast,CYP2C19 inhib,CYP2C9 act,CYP2C19 act,PostGolgi ctrl
O=C(Nc1ccc(Br)c(Cl)c1)c1ccco1,.,.,66,.,.,.
Cc1ccc(C(=O)CSc2nc(C)cc(SCc3nnc(-c4ccccc4)o3)n2)cc1,.,.,.,.,.,.
O=C(c1cccs1)N1CCN(S(=O)(=O)N2CCCCC2)CC1,.,.,.,.,.,.
COc1ccc(/C=N/Nc2nc3ccccc3o2)cc1O,52,.,51,.,.,.
CCN(C(=S)Nc1ccccc1F)C1CCCCC1,.,.,.,.,.,.
COC(=O)CCN(C(=O)c1ccc(OC(C)=O)cc1)c1ccccn1,.,.,.,.,.,.
COc1cc(OC)c2nc(C)c3c(c2c1)N(c1ccc(O)cc1)CC3,.,.,.,.,.,.
COc1cccc(OC)c1/C(O)=C(\C#N)c1nc2ccccc2[nH]1,.,.,58,.,.,.
Cc1cc2oc(C(=O)N(Cc3ccco3)C3CCS(=O)(=O)C3)cc(=O)c2cc1Cl (configuration not stated),.,.,.,.,.,.
O=C(Nc1ccccc1C(=O)N1CCCC1)C1CCN(c2ncccn2)CC1,.,.,.,.,.,.
CC(C)C1N(C(=O)CN2CCCC2)CCN1S(=O)(=O)c1ccccc1 (configuration not stated),.,.,.,.,.,.
C=CC(O)(C#CCN(CC)CC)c1ccccc1 (configuration not stated),.,.,.,.,.,.
CCOC(=O)N1CCN(C(=O)CN2C(=O)COc3ccc(C(C)(C)C)cc32)CC1,.,.,.,.,.,.
COC(=O)COc1ccc(S(=O)(=O)NC2CCCCCC2)cc1,88,.,94,.,.,.
CCn1c(SCC(=O)Nc2ccc3c(c2)c2ccccc2n3CC)nnc1-c1cnccn1,.,.,53.1,.,.,.
CCOC(=O)Cc1c(C)nc2c(-c3ccc(Cl)cc3)c[nH]n2c1=O,67,.,.,.,.,.
CCOc1ccc(-n2c(Cc3cc(=O)[nH]c(=O)[nH]3)nnc2SC(C)C(=O)OC)cc1 (configuration not stated),.,.,.,.,.,.
CCCn1c(SCC(=O)Nc2ccccc2Oc2ccccc2)n[nH]c1=O,74.5,.,81.3,.,.,.
Cc1c(O)c(CN2CCCCC2)cc2c3c(c(=O)oc12)CCC3,70,.,.,.,.,.
COc1ccc2c(C)cc(=O)oc2c1C,.,.,.,2.3,.,.
O=C(COc1ccc(Cl)cc1)NCc1nnc(SCC(=O)NCCc2ccccc2)o1,.,.,.,.,.,.
O=C1CC(N2CCC(C(=O)N3CCCCC3)CC2)C(=O)N1 (configuration not stated),.,.,.,.,.,.
CCOC(=O)NC(=O)CSc1nnnn1-c1ccc(Cl)cc1,/,.,/,/,/,.
CCCn1c(N2CCN(CC(=O)c3c(C)n(C)c4ccc(OC)cc34)CC2)nc2c1c(=O)[nH]c(=O)n2C,.,.,.,.,.,.
Cc1cc(C(=O)Cn2cncn2)c(C)n1CCc1ccc(F)cc1,67.2,.,98.7,.,.,.
SMILES,CYP2C9 inh,PostGolgi yeast,CYP2C19 inhib,CYP2C9 act,CYP2C19 act,PostGolgi ctrl
COC(=O)C1=C(N)Oc2cc(C)n(Cc3ccco3)c(=O)c2C1c1cccc(Cl)c1 (configuration not stated),56,.,.,.,.,.
O=C1CCc2cc(S(=O)(=O)N3CCCC3C(=O)N3CCN(c4ccccc4)CC3)ccc2N1 (configuration not stated),59,.,.,.,.,.
Cn1c(=O)c2c(nc(Oc3ccc4c(c3)OCO4)n2Cc2ccc(F)cc2)n(C)c1=O,.,.,.,.,.,.
O=[N+]([O-])c1ccccc1N/N=C/c1c[nH]c2ccccc12,.,.,.,.,.,.
O=C(NC1CCCCC1)C1CN(S(=O)(=O)c2ccccc2)CCN1S(=O)(=O)c1ccccc1 (configuration not stated),.,.,.,.,.,.
CCc1nc(SCc2cccnc2)c(C#N)cc1C,.,.,57,.,.,.
COc1ccc(N2CCN(C(=O)CCCOc3cc(=O)n(C)c4ccccc34)CC2)cc1,87.8,.,88.4,.,.,.
COc1cnn(-c2ccccc2)c(=O)c1SCc1ccc(Cl)c(Cl)c1,52.1,.,54.2,.,.,60.3
CCOC(=O)Cc1csc(NC(=O)CSc2nnc(-c3ccc(C)cc3)o2)n1,83.8,.,.,.,.,.
CC1(C)CC(CCNC(=O)c2ccc(-n3cnnn3)cc2)CC(C)(C)N1,.,.,.,.,.,.
COC(=O)CC(NC(=O)c1ccco1)c1cccc2ccccc12 (configuration not stated),.,.,63.5,.,.,.
O=C(Nc1cc(Sc2ccccn2)cc([N+](=O)[O-])c1)c1ccc([N+](=O)[O-])cc1,.,.,.,.,.,.
COc1ccc(Nc2ncc3c(n2)CC(c2ccc(OC)cc2)CC3=O)cc1 (configuration not stated),.,.,.,.,.,.
Cn1c(=O)[nH]c(=O)c2c1nc(N1CCN(c3cccc(Cl)c3)CC1)n2CCCc1ccccc1,.,.,.,.,.,.
N#Cc1c(N)oc(-c2cccs2)c1-c1cccs1,.,.,.,.,.,.
CCOc1cc(NS(=O)(=O)c2ccc(NC(C)=O)cc2)c(OCC)cc1NC(=O)C(C)C,.,.,.,.,.,.
CC(NC(=O)C(=O)NN=C1CCCCCCC1)c1ccccc1 (configuration not stated),.,.,.,.,.,.
CC1=C(C(=O)N2CCCCCC2)C2(CCC(C)CC2)OC1=O (configuration not stated),.,.,.,.,.,.
COc1cc2c(C(=O)O)c(C)n(CC(C)C)c2c2ccccc12,.,.,.,.,.,33
CC(/C=N/NC(=O)c1cc(-c2ccc(Cl)cc2)nc2ccccc12)=C\c1ccco1,89.0,.,.,.,.,.
CC(NC(=O)c1ccccc1O)c1ccccc1 (configuration not stated),.,.,58,.,.,.
COc1c(C)cc(Br)cc1C(=O)Nc1cccc(NC(=O)c2ccco2)c1,83,31,97,.,.,56
O=P(COCCOCP(=O)(c1ccccc1)c1ccccc1)(c1ccccc1)c1ccccc1,.,.,.,.,.,.
CCc1ccc(CN2CC(C(=O)O)CC2=O)cc1 (configuration not stated),.,.,.,.,.,.
COc1ccccc1NC(C)=O,.,.,.,.,.,.
SMILES,CYP2C9 inh,PostGolgi yeast,CYP2C19 inhib,CYP2C9 act,CYP2C19 act,PostGolgi ctrl
O=C(O)CCCC(=O)Nc1ccc(C(=O)NCc2cccnc2)cc1,.,.,.,.,.,36.3
O=C(Nc1ccccc1)C1=C(O)CC(c2ccco2)CC1=Nc1ccccc1 (configuration not stated),.,69,.,.,.,31
CC(=O)OC(C(=O)NC1CCCCC1)c1ccc(Cl)cc1 (configuration not stated),.,.,.,.,.,.
CC(=O)N(/N=C1\Sc2ccccc2C1=O)c1ccccc1,63,.,50,.,.,.
O=C(NCc1ccc2c(c1)OCO2)c1c[nH]c2ccc(S(=O)(=O)N3CCOCC3)cc2c1=O,.,.,.,.,.,.
O=c1ccn(Cc2ccccc2)c(=O)n1Cc1ccccc1,.,.,78.4,.,.,.
CCN(Cc1ccccc1)C(=O)Cn1c(=O)n(CC(=O)NCc2ccco2)c(=O)c2sccc21,82,.,.,.,.,.
COc1ccc(S(=O)(=O)N(C)CC(=O)NCc2cccnc2)cc1OC,.,.,.,.,.,.
Cc1ccccc1CN(c1ccc(C(=O)NCCC2=CCCCC2)cc1)S(C)(=O)=O,.,.,.,.,.,.
Cc1cc(C)nc(-n2nc(C)cc2NC(=O)COC(=O)CCC(=O)c2cccs2)n1,.,.,.,.,.,.
Cc1ccc(O)c(-c2cc3ccccc3[nH]2)c1,80,.,54,.,.,.
C=CCSc1nc(N)c(C(=O)Nc2ccccc2OC)cc1C(=O)Nc1ccccc1,61,.,.,.,.,.
